Measured values: PubChem BioAssay AID1159577 (Broad Institute, 2015)
The campaign covered roughly 1,300 compounds. About 240 (18%) were called active. Roughly 8% stayed inconclusive and do not appear here. No rule for the calls is given here. Only a sample is shown. Entries with a potency or affinity are not part of this list.

Assay: toxicity to human hepatoma HepG2 cells – cell-based, cherry-picked samples, cytotoxicity control, dose response (AID 1159577);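 also: 0% = neutral control wells and -100% = positive control wells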
Conditions: HepG2 cytotoxicity counterscreen, plate reader; series mostly up to 19.5 µM; activity change, negative = cytotoxicity: at the top concentration

SMILES	activity change, negative = cytotoxicity
COc1cccc(NC(=O)N(C)C[C@@H]2Oc3cc(C#Cc4ccccc4)ccc3S(=O)(=O)N([C@H](C)CO)C[C@@H]2C)c1	0.444% (inactive)
COc1ccc(S(=O)(=O)N(C)C[C@H]2Oc3ncc(-c4ccncc4)cc3C(=O)N([C@H](C)CO)C[C@@H]2C)cc1	2.98% [at 21 µM] (inactive)
COc1ccc(C#Cc2ccc3c(c2)O[C@@H](CN(C)C(=O)Nc2cccc(OC)c2)[C@H](C)CN([C@H](C)CO)S3(=O)=O)cc1	-20% (inactive)
C[C@@H]1CN([C@@H](C)CO)C(=O)c2cccc(NC(=O)c3cnccn3)c2O[C@@H]1CN(C)Cc1ccc(-c2ccccc2)cc1	-9.22% (inactive)
COc1ccc(NC(=O)N2CCC3(CC2)CN(C(=O)C2CCC2)[C@@H](CO)c2c3c3ccc(OC)cc3n2C)cc1	11.9% (inactive)
C[C@@H]1CN([C@@H](C)CO)C(=O)c2c(c3ccccc3n2C)-c2ccccc2CO[C@@H]1CN(C)C(=O)[C@H](C)c1ccccc1	-14.1% (inactive)
C[C@H](CO)N1C[C@H](C)[C@@H](CN(C)C(=O)[C@H](C)c2ccccc2)OCc2ccccc2-c2c(n(C)c3ccccc23)C1=O	3.44% (inactive)
CO[C@@H]1CN(C)C(=O)c2ccc(NC(=O)NC(C)C)cc2OC[C@@H](C)N(Cc2ccccc2)C[C@H]1C	14.9% (inactive)
COc1cccc(NC(=O)N2[C@H](CO)[C@H](c3ccccc3)[C@H]2CNCC(C)C)c1	-12.9% (inactive)
COc1ccc(-c2ccccc2[C@H]2[C@@H](C#N)N(C(=O)NC3CCCC3)[C@H]2CO)cc1	-5.87% (inactive)
C[C@@H]1CN([C@@H](C)CO)C(=O)c2cc(NC(=O)C3CC3)ccc2O[C@H]1CN(C)CC1CCCCC1	-8.49% (inactive)
COc1ccc(NC(=O)Nc2ccc3c(c2)CC(=O)N([C@H](C)CO)C[C@H](C)[C@@H](CN(C)CC2CCCCC2)O3)cc1	-30.7% (inactive)
C[C@H](CO)N1C[C@H](C)[C@H](CN(C)CC2CC2)Oc2ccc(NC(=O)Nc3cccc4ccccc34)cc2CC1=O	-5.7% (inactive)
C[C@@H]1CN([C@@H](C)CO)C(=O)Cc2cc(NC(=O)Nc3ccc4c(c3)OCO4)ccc2O[C@@H]1CN(C)CC1CC1	-3.92% (inactive)
C[C@H](CO)N1C[C@H](C)[C@H](CN(C)CC2CC2)Oc2ccc(NS(=O)(=O)c3ccc(Cl)cc3)cc2CC1=O	0.335% (inactive)
C[C@@H]1CN([C@@H](C)CO)C(=O)c2cc(NC(=O)Nc3ccc(C(F)(F)F)cc3)ccc2O[C@H]1CN(C)C(=O)Nc1cccc2ccccc12	-13.1% [at 21 µM] (inactive)
COc1ccc(C#Cc2ccc3c(c2)O[C@@H](CN(C)S(=O)(=O)c2ccccc2F)[C@@H](C)CN([C@H](C)CO)S3(=O)=O)cc1	-9.31% (inactive)
OC[C@@H]1[C@@H](c2ccccc2)C2(CN(CC3CC3)C2)N1Cc1ccc(F)cc1	2.98% (inactive)
COCC(=O)Nc1ccc2c(c1)C(=O)N(C)C[C@H](OC)[C@H](C)CN(Cc1cc(F)ccc1F)[C@H](C)CO2	10.4% (inactive)
COc1ccc(S(=O)(=O)N(C)C[C@H]2Oc3c(NC(=O)Nc4cccc5ccccc45)cccc3C(=O)N([C@@H](C)CO)C[C@H]2C)cc1	6.17% (inactive)
COc1ccc(S(=O)(=O)N(C)C[C@@H]2Oc3c(NC(=O)Nc4cccc5ccccc45)cccc3C(=O)N([C@H](C)CO)C[C@@H]2C)cc1	23.4% (inactive)
COc1ccc(NC(=O)N(C)C[C@H]2Oc3c(NC(=O)Nc4ccccc4)cccc3C(=O)N([C@@H](C)CO)C[C@H]2C)cc1	3.11% (inactive)

SMILES	activity change, negative = cytotoxicity
C[C@H](CO)N1C[C@H](C)[C@@H](CN(C)Cc2ccc(-c3ccccc3)cc2)Oc2c(NC(=O)c3ccc(-c4nccs4)cc3)cccc2C1=O	-7.21% (inactive)
COc1ccc(S(=O)(=O)Nc2cccc3c2O[C@H](CN(C)Cc2ccc(-c4ccccc4)cc2)[C@@H](C)CN([C@H](C)CO)C3=O)cc1	-14.6% [at 21 µM] (inactive)
COc1ccc(CN(C)C[C@@H]2Oc3c(NC(=O)c4ccc(-c5nccs5)cc4)cccc3C(=O)N([C@@H](C)CO)C[C@H]2C)cc1	-15% (inactive)
COc1ccc2c3c([nH]c2c1)[C@H](CO)N(Cc1ccc(F)cc1)CC31CCN(C(C)=O)CC1	-5.36% (inactive)
CNC[C@H]1Oc2ncc(-c3ccc(OC)cc3)cc2C(=O)N([C@H](C)CO)C[C@H]1C	22.7% (inactive)
C[C@@H]1CN([C@@H](C)CO)C(=O)c2cc(NC(=O)Nc3ccc4c(c3)OCO4)ccc2O[C@H]1CN(C)C(=O)Nc1cccc2ccccc12	14% (inactive)
C[C@H]1CN([C@@H](C)CO)S(=O)(=O)c2ccc(C#Cc3ccncc3)cc2O[C@H]1CN(C)S(=O)(=O)c1ccc(F)cc1	3.3% (inactive)
COc1ccccc1S(=O)(=O)N(C)C[C@@H]1Oc2cc(C#CCC(C)C)ccc2S(=O)(=O)N([C@@H](C)CO)C[C@H]1C	-3.25% (inactive)
COc1cccc(NC(=O)N(C)C[C@@H]2Oc3cc(C#Cc4ccc(F)cc4)ccc3S(=O)(=O)N([C@H](C)CO)C[C@@H]2C)c1	4.81% (inactive)
COc1ccc(NC(=O)N(C)C[C@H]2Oc3cc(C#CCC(C)C)ccc3S(=O)(=O)N([C@H](C)CO)C[C@H]2C)cc1	1.72% (inactive)
COc1ccccc1S(=O)(=O)N(C)C[C@@H]1Oc2cc(C#CCC(C)C)ccc2S(=O)(=O)N([C@@H](C)CO)C[C@@H]1C	-3.02% (inactive)
COc1cccc(NC(=O)N(C)C[C@@H]2Oc3cc(C#Cc4ccc(F)cc4)ccc3S(=O)(=O)N([C@@H](C)CO)C[C@@H]2C)c1	-5.78% (inactive)
C[C@@H]1CN([C@@H](C)CO)S(=O)(=O)c2ccc(/C=C/c3ccccc3)cc2O[C@H]1CN(C)Cc1cccnc1	-0.832% (inactive)
CC(C)CC#Cc1ccc2c(c1)O[C@H](CN(C)S(=O)(=O)c1ccc(F)cc1)[C@@H](C)CN([C@@H](C)CO)S2(=O)=O	-9.19% (inactive)
C[C@@H]1CN([C@@H](C)CO)S(=O)(=O)c2ccc(/C=C/c3ccccc3)cc2O[C@H]1CN(C)C(=O)C1CC1	-1.84% (inactive)
CCCC(=O)N1CCC2(CC1)CN[C@@H](CO)c1[nH]c3cc(OC)ccc3c12	1.85% (inactive)
N#C[C@@H]1[C@H](c2ccccc2C2=CCCCC2)[C@@H](CO)N1S(=O)(=O)c1ccccc1	-8.39% (inactive)
COc1ccc(C#Cc2ccc3c(c2)[C@@H]2[C@@H](CCN2C(=O)C2CC2)[C@H](CO)N3)cc1	-15% (inactive)
COCC(=O)N1CC2(C1)CN(Cc1cccc(Cl)c1)[C@@H](CO)c1[nH]c3cc(OC)ccc3c12	8.31% (inactive)
CCC(=O)Nc1ccc2c(c1)OC[C@H](C)N(Cc1ccccn1)C[C@H](C)[C@H](OC)CN(C)C2=O	-6.77% (inactive)
CN(C)CC#Cc1cccc(-c2nc(C(=O)N[C@@H]3CCN(Cc4ccccc4)C3)cc3c2[C@H](CCO)N(S(=O)C(C)(C)C)C3)c1 (stereo partly specified)	-9.7% (inactive)
COc1ccc(C#Cc2ccc3c(c2)O[C@@H](CN(C)S(=O)(=O)c2ccccc2F)[C@@H](C)CN([C@@H](C)CO)S3(=O)=O)cc1	18.1% (inactive)

SMILES	activity change, negative = cytotoxicity
COc1ccc2c3c([nH]c2c1)[C@H](CO)N(Cc1cc(F)ccc1F)CC31CCN(C(C)=O)CC1	-5.87% (inactive)
CN1C[C@H]2[C@@H](c3ccccc31)[C@H](CO)N2Cc1ccccc1F	2.08% (inactive)
COc1cccc(NC(=O)N2[C@@H](CO)[C@@H](c3ccccc3)[C@@H]2CNCC(C)C)c1	-22.2% (inactive)
Cc1ccc(-c2ccc3c(c2)O[C@@H](CN(C)Cc2cccnc2)[C@@H](C)CN([C@@H](C)CO)S3(=O)=O)cc1	-31.1% (inactive)
C[C@H](CO)N1C[C@H](C)[C@H](CN(C)C(=O)Nc2cc(F)ccc2F)Oc2cc(/C=C/c3ccccc3)ccc2S1(=O)=O	-14.4% (inactive)
C[C@H](CO)N1C[C@H](C)[C@H](CN(C)C(=O)Nc2ccc(F)cc2)Oc2cc(/C=C/c3ccccc3)ccc2S1(=O)=O	-7.91% (inactive)
C[C@@H]1CN([C@H](C)CO)S(=O)(=O)c2ccc(-c3ccncc3)cc2O[C@H]1CN(C)Cc1ccc(Oc2ccccc2)cc1	6.58% (inactive)
CCS(=O)(=O)N1CCC2(CC1)CN(Cc1ccc3c(c1)OCO3)[C@H](CO)c1[nH]c3cc(OC)ccc3c12	12.4% (inactive)
CCC(=O)N1[C@H](CO)[C@@H](c2ccccc2-c2cccc(C)c2)[C@@H]1C#N	-26.1% [at 21 µM] (inactive)
COc1ccccc1CNC(=O)C[C@H]1C[C@@H]2c3cc(NC(=O)Nc4ccc(C(F)(F)F)cc4)ccc3O[C@@H]2[C@@H](CO)O1	-0.188% (inactive)
CO[C@H]1CN(C)C(=O)c2cc(NC(=O)C3CC3)ccc2OC[C@H](C)N(Cc2cccc(F)c2)C[C@H]1C	1.64% (inactive)
O=C(c1ccccc1)N1CC[C@@H]2[C@@H](CO)Nc3ccc(-c4ccc(F)cc4)cc3[C@@H]21	5.88% [at 21 µM] (inactive)
COc1ccc(C#Cc2ccc3c(c2)O[C@@H](CN(C)C(=O)Nc2cccc(OC)c2)[C@@H](C)CN([C@@H](C)CO)S3(=O)=O)cc1	17.5% (inactive)
Cc1ccccc1S(=O)(=O)N1[C@H](CO)[C@@H](c2ccc(C#CC3CCCCC3)cc2)[C@@H]1C#N	8.7% (inactive)
COCC(=O)N1CC2(C1)CN(Cc1cc(F)ccc1F)[C@H](CO)c1[nH]c3cc(OC)ccc3c12	-3.42% (inactive)
CO[C@@H]1CN(C)C(=O)c2cc(NC(=O)c3nc4ccccc4s3)ccc2OC[C@@H](C)N(Cc2ccccc2)C[C@H]1C	5.97% (inactive)
CO[C@@H]1CN(C)C(=O)c2ccc(NC(=O)c3nc4ccccc4s3)cc2OC[C@H](C)N(Cc2ccncc2)C[C@@H]1C	13.8% (inactive)
CO[C@@H]1CN(C)C(=O)c2ccc(NC(=O)c3nc4ccccc4s3)cc2OC[C@@H](C)N(Cc2cccnc2)C[C@H]1C	-15.2% (inactive)
CO[C@@H]1CN(C)C(=O)c2ccc(NC(=O)c3nc4ccccc4s3)cc2OC[C@H](C)N(Cc2cccnc2)C[C@@H]1C	3.62% (inactive)
CC(=O)N1CC[C@@H]2[C@@H](CO)Nc3ccc(C#Cc4ccccc4F)cc3[C@@H]21	12.8% [at 21 µM] (inactive)
C/C=C/c1ccc([C@@H]2[C@@H](CO)N(CC3CCCC3)C23CN(S(=O)(=O)CC)C3)cc1	-6.49% (inactive)
COc1ccccc1CN1C[C@@H](C)[C@H](OC)CN(C)C(=O)c2ccc(NC(=O)Nc3ccccc3OC)cc2OC[C@H]1C	-18.3% (inactive)
